# The campaign covered roughly 340,000 compounds. About 1,000 (0.29%) were called active. These entries were drawn from the full list. Results with a measured potency or affinity are listed apart. A number with no mark means an inactive call. Rule as the data show it: inconclusive = inhibition above about 27% without an active follow-up result; inactive = below that.
# Assay: NS1A inhibition, H1N1 influenza, cell based functional assay (AID 504329)
# Conditions: percent inhibition, at 12.5 µM, hits give high values
row,Structure (SMILES),inhibition [%]
1,S=C(NC1CCCC1)N1CCN(c2ccccn2)CC1,-9.04
2,C/C(=N/NC(=O)c1cnccn1)c1ccncc1,2.49
3,CC(=O)c1nccs1,-23
4,C/C(=N\NC(=S)NC1CCCCC1)c1ccccc1,11.5
5,C/C(=N\NC(=S)NC1CCCCC1)c1cccs1,7.94
6,C/C(CC(=O)NC1CCCCCC1)=N\NC(=O)c1cnccn1,2.22
7,C/C(=N\NC(=O)C1CC1)c1cccnc1,-3.09
8,CCNC(=S)N1CCN(c2ccccn2)CC1,-6.5
9,COc1cc(SC)ccc1C(=O)Nc1ccc2c(c1)CCN2S(C)(=O)=O,0.73
10,CC(=O)Nc1cc(C(=O)OCC(=O)c2ccc(C)cc2)ccc1C,2.61
11,CCOc1ccc(-c2nc(S(=O)(=O)c3ccccc3)c(N3CCOCC3)o2)cc1,6.87
12,CNC(=O)c1c(NC(=O)C2=COCCO2)sc2c1CCC(C)C2 (stereo not drawn),-0.48
13,COc1ccc(CCN(Cc2ccccn2)C(=S)Nc2ccccc2F)cc1OC,2.66
14,Cc1cccc(N2CCN(C(=O)CCn3c(=O)[nH]c4ccsc4c3=O)CC2C)c1 (stereo not drawn),14.2
15,CC(C)[C@H](NC(=O)OCc1ccccc1)C(=O)OCC(=O)Nc1ccc(N2CCOCC2)cc1,-2.26
16,O=C(CSc1nnc(-c2ccccn2)o1)Nc1ccccc1,-0.31
17,O=C(CSc1ncccn1)Nc1ccccc1,-12.3
18,O=C(CSc1ccccn1)Nc1ccc(NC(=O)CSc2ccccn2)cc1,3.94
19,O=C(CSc1ccc(C(F)(F)F)cn1)Nc1ccccc1,-2.05
20,O=C(N/N=C/C1CC2CCC1C2)c1ccc2c(c1)OCO2 (stereo not drawn),4.78
21,Cc1ccccc1C(=O)c1cccn1CC(=O)NCCCc1ccccc1,-0.87
22,CCOC(=O)c1c(C)[nH]c(C(=O)OCc2ccc(F)cc2)c1C,-5.78
23,CCOc1ccc(C2NC(=O)NC(C)=C2C(=O)OCc2ccccc2)cc1 (stereo not drawn),-2.43
24,CCOC(=O)C1=C(COc2ccccc2)NC(=O)NC1c1ccc(Cl)cc1 (stereo not drawn),3.45

row,Structure (SMILES),inhibition [%]
1,CCOC(=O)C1=C(c2ccccc2)NC(=O)NC1c1ccc(OCC#N)c(OC)c1 (stereo not drawn),1.47
2,CCOC(=O)C1=C(c2ccccc2)NC(=O)NC1c1ccc(OC)c(OC)c1 (stereo not drawn),-15.2
3,CCOC(=O)[C@@H]1[C@H]2COc3cc(OC)ccc3[C@@H]2N2C(=O)N(c3cccc(C)c3)C(=O)[C@]12C,2.49
4,COc1ccc(C2=CC(c3ccc(OC)c(OC)c3)c3c(c4ccccc4oc3=O)O2)cc1OC (stereo not drawn),26.9
5,Cc1ccc(NC2(C(N)=O)CCCC2)cc1,-3.06
6,CCC1=C(C)C(N2CCOCC2)=NP(N2CCOCC2)(N2CCOCC2)=N1,3.31
7,CCC(Sc1nc(C)cc(=O)[nH]1)C(=O)Nc1sc2c(c1C#N)CCCC2 (stereo not drawn),-5.51
8,N#Cc1cc(NC2CCCC2)c([N+](=O)[O-])cc1C#N,12.5
9,CCCCCCNc1c([N+](=O)[O-])cc(C)cc1[N+](=O)[O-],28.9
10,Cc1cc([N+](=O)[O-])c(NCCCCCCO)c([N+](=O)[O-])c1,11
11,Cc1cc(C(=O)NC2CCCCCCC2)ccc1[N+](=O)[O-],-15.4
12,CCCn1c2ccccc2c2cnn(CC(=O)NCCCOC)c(=O)c21,0.78
13,CCN(CC(=O)Nc1c(F)cccc1F)C(=O)CNC(=O)c1ccco1,-4.3
14,CN1c2cccc3cccc(c23)N(C)C1(C)C,20.9
15,CN1c2ccccc2N(C)C1(C)c1ccccc1,14.4
16,CC(C(c1ccc2c(c1)OCO2)c1c(N)n(C)c(=O)n(C)c1=O)[N+](=O)[O-] (stereo not drawn),-16.4
17,COc1ccc(NC(=O)CSc2nnc3ccc(-c4cccnc4)nn23)cc1OC,-19.3
18,COC(=O)c1ccc(C(=O)NC(=S)Nc2ccc3nc(SC)sc3c2)cc1,-0.55
19,NS(=O)(=O)c1cccc(NC(=O)COC(=O)COc2ccc3ccccc3c2)c1,-0.29
20,O=C(N/N=C/c1cccs1)c1ccc2c(c1)OCO2,8.44
21,CN(C)c1ccc2c(c1)OC(N)=C(C#N)C2c1cccc(F)c1 (stereo not drawn),-65.2
22,CN(C)c1ccc(N=Nc2ccc(C(=O)O)cc2)cc1,-2.64
23,Nc1n[nH]c(N)c1N=Nc1cccc(F)c1,1.03
24,CC(=O)c1ccc(N=Nc2ccc(N(C)C)cc2)cc1,13

# Source: PubChem BioAssay AID504329 (Southern Research Specialized Biocontainment Screening …, 2011)
